# Bioassay records: PubChem BioAssay, National Center for Advancing Translational Sciences (NCATS)
# Compounds with a hit are over-represented: about 6% of the library has one in this group of screens.
# D1 ag = Allosteric Agonists of the Human D1 Dopamine Receptor: qHTS | HEK293 T-REx D1 cells, calcium flux, agonist mode | actives 1% (n = 360,000) | AID 504660, 2011 | D(1A) dopamine receptor (Homo sapiens), P21728 | activation, % at 2 µM; in the data active means activation above about 30%; further: 0% is about no effect
# Target sequence (P21728 whole entry, looked up): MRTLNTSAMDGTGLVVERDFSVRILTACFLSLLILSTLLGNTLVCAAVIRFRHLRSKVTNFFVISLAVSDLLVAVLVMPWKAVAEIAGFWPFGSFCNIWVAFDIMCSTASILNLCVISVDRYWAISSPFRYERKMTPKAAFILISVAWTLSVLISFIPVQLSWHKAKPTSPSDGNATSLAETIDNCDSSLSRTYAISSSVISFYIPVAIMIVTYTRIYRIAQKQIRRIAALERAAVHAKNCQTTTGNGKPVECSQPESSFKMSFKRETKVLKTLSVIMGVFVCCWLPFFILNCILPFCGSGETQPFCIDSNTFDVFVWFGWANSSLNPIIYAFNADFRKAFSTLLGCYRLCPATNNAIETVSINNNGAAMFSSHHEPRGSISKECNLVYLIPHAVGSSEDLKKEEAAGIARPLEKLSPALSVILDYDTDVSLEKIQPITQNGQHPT
#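 Tetracycline-induced HEK293 TREx D1 cells, force-coupled to calcium signalling, were dye-loaded with a no-wash calcium kit. Compound was pin-added after a 10 s baseline. Fluorescence was read kinetically at 1 cycle/s for 180 s, with calcium rises flagged as agonism.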
# D3 ag = qHTS of D3 Dopamine Receptor Agonist: qHTS | D(3) dopamine receptor (Homo sapiens), P35462 | D3R DiscoveRx beta-arrestin cells, luminescence, 90 min | max activation, % | actives 0.58% (n = 410,000); in the data active means max activation above about 30%; further: 0% is about no effect
#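 Agonist-mode cell screen: cells plated at 1500/well and incubated overnight at 37 °C, then exposed to library compounds for 90 min at 37 °C. Detection reagent was added for 30–60 min at room temperature, and luminescence was read.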
# D1 antagonist = Antagonist of Human D 1 Dopamine Receptor: qHTS. actives 3.2% (n = 360,000). HEK293 TREx D1 cells, calcium flux, dopamine EC80; active compounds read low. activity change, negative = inhibition, % at 10 µM. AID 504652, 2011. D(1A) dopamine receptor (Homo sapiens), P21728; in the data active means activity change below about -30%; further: on the % scale 0 is the no-effect control and ±100 the full control effect
#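 Cells carrying a force-coupled, tetracycline-inducible human D1 receptor report calcium flux. Each well gets a 10 s baseline, compound with 180 s monitoring, then an EC80 dopamine stimulus with a second 180 s kinetic read.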
# DRD3 antagonist = qHTS of D3 Dopamine Receptor Antagonist: qHTS; actives 2.5% (n = 360,000); D(3) dopamine receptor (Homo sapiens), P35462; AID 652054, 2013; max response, negative = inhibition, %; D3R cells, DiscoveRx beta-arrestin luminescence, antagonist mode; active compounds read low; in the data active means max response below about -50%; inconclusive means no clear call, values can overlap the other calls; further: on the % scale 0 is the no-effect control and ±100 the full control effect
#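 Cells plated overnight at 1500 cells/well, then exposed to library compounds with dopamine controls for 90 minutes at 37 degrees C. DiscoveRx reagent added for 30–60 minutes at room temperature; luminescence read, quantitative HTS format.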
# D1 potentiator = Potentiators of Human D1 Dopamine Receptor: qHTS | HEK293 TREx D1 cells, calcium flux, dopamine EC20 potentiation | D(1A) dopamine receptor (Homo sapiens), P21728 | actives 0.036% (n = 360,000) | potentiation, % at 10 µM; in the data active means potentiation above about 30%; further: 0% is about no effect
# Starred values were filed as active, the others as inactive; ? = inconclusive; . = no result given.
SMILES,D1 ag,D3 ag,D1 antagonist,DRD3 antagonist,D1 potentiator
C=CCN1CCc2nc(N)sc2CC1,0.4,92.8*,-0.8,3.6,-3.7
Cc1cccc(CSCc2ccc(C(=O)NC(C)C)o2)c1,9.1,3.4,-23.0,25.7,5.1
CCOC(=O)[C@H](CCc1ccccc1)N[C@@H](C)C(=O)N1CCC[C@H]1C(=O)O,-1.2,-9.3,19.3,0.0,-1.8
Cc1cccc(N2CCN(C(=O)Cn3nc(Cc4cccnc4)c4ccccc4c3=O)CC2)c1C,-0.4,-21.5,0.7,.,2.3
CC(=O)NC(CC(=O)Nc1ccc(S(=O)(=O)N2CCCC2)cc1)c1ccccc1 (centres undefined),2.8,-2.8,3.6,?,-0.5
CCCCn1nnnc1C(CC)N1CCN(C/C=C/c2ccccc2)CC1 (centres undefined),.,-15.7,.,-68.1*,.
COc1ccc(C(=O)C2CCN(C(=O)c3ccc(F)cc3)CC2)cc1,8.4,2.1,-26.9,10.9,-3.8
COc1ccc(CNCc2cccc(Oc3ccccc3)c2)cc1,87.9*,-11.0,12.3,?,-3.1
COC(=O)c1cc(NC(=O)c2ccc(OC)cc2)c(=O)oc1C,0.3,-1.6,-7.4,2.5,3.9
COc1ccc(/C=N\NC(=O)C2COc3ccccc3O2)cc1O (centres undefined),1.5,-9.5,-8.6,-23.9,-9.6
Cc1c(NC(=O)Nc2ccc(Cl)c(Cl)c2)sc(=S)n1C,.,-26.1,.,-72.6*,.
CCc1ccc2[nH]c(=O)c(C(c3nnnn3Cc3ccccc3)N3CCOCC3)cc2c1 (centres undefined),-0.4,3.8,1.4,10.1,-3.5
CCN(C(=O)CSc1nnc2ccccn12)c1c(N)n(Cc2ccccc2)c(=O)[nH]c1=O,0.0,30.5*,-1.3,9.8,-4.2
Cc1ccccc1S(=O)(=O)Cc1ccc(C(=O)NCCN2CCN(Cc3ccccc3)CC2)o1,1.9,-4.9,-20.7,-51.3*,-3.0
COc1cc(NC(=O)c2noc3c2CC(C(C)(C)C)CC3)cc(OC)c1OC (centres undefined),-2.2,10.0,-6.8,.,1.2
COc1ccc2oc(C(=O)N3CCN(C/C=C/c4ccccc4)CC3)c(C)c2c1,-0.1,30.3*,2.4,0.0,4.9
Cc1ccccc1C(=O)c1cccn1CC(=O)NCCCN1CCc2ccccc2C1,16.4,-10.1,-10.6,-50.8*,.
Cc1ccc(N=Nc2ccc(O)c3ncccc23)cc1,16.3,-12.9,6.8,-118.5*,-4.2
COc1ccc(N2CCN(CCCNC(=O)C3COc4ccccc4C3)CC2)cc1 (centres undefined),13.1,-12.7,-18.7,.,-0.8
CCOC(=O)c1c(C)[nH]c(CCC(=O)NCCCN2CCN(c3ccc(F)cc3)CC2)c1C,-0.2,-22.2,-37.4*,.,-5.8
CCCCCc1cc(O)c2c(C)cc(=O)oc2c1,107.5*,3.2,-10.1,-25.6,-17.9
Cc1ccc(C(=O)CCS(=O)(=O)c2ccc(Br)cc2)cc1,6.3,6.1,1.0,-0.8,-1.7
O=C(CN1CCCCCCC1)N/N=C/c1ccccc1F,-0.6,2.3,-38.9*,12.6,-4.8
O=C1c2sc3nc4ccccc4n3c2C(=O)N1c1ccccc1Cl,3.9,-3.1,-12.1,-86.6*,-0.3
COc1ccc(CNCc2ccc3ccccc3c2)c(OC)c1,33.9*,-18.4,-20.4,?,-3.5
SMILES,D1 ag,D3 ag,D1 antagonist,DRD3 antagonist,D1 potentiator
Cc1cc(Nc2ccc(C(C)C)cc2)nc(-n2nc(C)cc2C)n1,-1.2,-22.7,12.4,.,3.4
CCCCNc1nc(Oc2ccc(=O)n(-c3ccccc3)n2)nc(N(C)C)n1,-0.7,9.6,10.2,.,-0.2
CCCS(=O)(=O)c1nc(S(=O)(=O)c2ccc(C)cc2)c(NCCCN2CCOCC2)s1,-0.1,-12.6,-31.6*,-7.0,-4.8
COc1ccc(-c2csc(NCCn3c(C)nc4cc(C(F)(F)F)ccc43)n2)cc1,.,36.6*,.,73.4,.
Cc1[nH]oc(=O)c1N=Nc1ccc2[nH]c(=O)[nH]c2c1,.,6.8,.,-65.9*,.
CC(=O)Nc1ccc2c(c1)Cc1cc(N3C(=O)C=CC3=O)ccc1-2,.,-6.9,.,-64.1*,.
O=C(CCn1cccc1)Nc1ccc(F)cc1,0.6,-1.6,8.4,-2.7,2.6
COc1cc(CN2CCC(Oc3cc(C(=O)NC4CC4)ccc3OC)CC2)cc(OC)c1,2.7,-13.1,-75.2*,9.4,-7.8
COc1ccc(CCC(C)NC2C3CC4CC(C3)CC2C4)cc1 (centres undefined),10.3,-60.0,-71.2*,-96.6*,0.0
CCOc1ccc(OCC)c(NC(=O)C2CCCN(S(=O)(=O)c3cc(Br)cc4c3N(C(=O)CC)CC4)C2)c1 (centres undefined),2.8,-6.2,-10.5,.,-1.1
Cc1ccc(C(C)C)c(OCCSc2nc(-c3ccccc3F)nc3cc(=O)[nH]n23)c1,37.6*,1.1,-11.8,.,-6.4
Cc1ccc(Cl)cc1NC(=O)c1ccc2nc(CCc3ccccc3)oc2c1,12.4,-7.4,-1.5,.,2.0
COC(=O)c1c(C(=O)OC)c2c(-c3ccccc3)cc3cccc1n32,.,34.2*,.,93.1,.
CC1=C/C(=C(\c2cc(C)c(O)c(Br)c2)c2ccccc2S(=O)(=O)O)C=C(Br)C1=O,3.8,-21.9,-16.0,-51.7*,-7.0
CC1(C)C(=O)N(CC(=O)Nc2ccc(OC(F)(F)F)cc2)c2ccccc21,4.3,5.3,-0.1,.,-6.0
CCCN1CCN(c2nnc(-n3cccc3C(=O)Nc3ccccc3C(F)(F)F)s2)CC1,1.4,-5.5,2.3,.,1.9
O=C(NCc1ccccn1)Nc1ccc(Cl)c(Cl)c1,1.0,-0.6,-12.7,-15.0,-0.3
CCOc1ccc(CNC(=O)C2CCN(C(=O)c3ccc(-n4ccc5ccccc54)s3)CC2)cc1,10.7,9.4,-6.2,.,-5.3
COc1cc(NC(=O)c2cc(OC)c(OC)c(OC)c2)c2ncccc2c1,.,17.3,.,82.4,.
Cc1ccc(NC(=S)N/N=C2/CCCCc3ccccc32)cc1,0.8,-11.9,-6.0,-51.9*,-1.2
N#Cc1ccc(/C=C/C(=O)c2ccco2)cc1,5.0,-14.9,-4.5,1.2,-8.0
CC(O)CNCCOc1ccccc1-c1ccccc1 (centres undefined),10.7,-37.2,.,-80.0*,-10.3
COc1cc(/C=C2\SC(=Nc3ccc(Cl)c(C(=O)O)c3)NC2=O)c(Br)c(Br)c1O,323.6*,15.3,36.4,0.0,21.4
Cc1noc(C)c1C(=O)Nc1sc2c(c1C(N)=O)CCCCC2,3.8,46.5*,-6.9,23.4,-1.8
CC(NC(=S)Nc1ccc(OC(F)F)c(Cl)c1)C(C)(C)C (centres undefined),20.1,-10.7,-88.4*,9.1,-14.2
